Data as given in PubChem BioAssay (NCI).
Compounds without any hit were thinned out: in the full panel of roughly 79,000, 15% have a hit. A number with no mark means an inactive call. The source made the active and inactive calls. Cut-off read from the data, not from the text of the source: active = growth inhibition above about 70%; inactive = the rest.

Key:
[1] = NCI Yeast Anticancer Drug Screen. Data for the rad50 strain (AID 155);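 note: 0% = growth of vehicle-only cultures of the same strain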; conditions: S. cerevisiae rad50 strain growth inhibition; at 50.0 µM; stronger effect = higher value
Procedure, shortened: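 DNA repair mutant yeast, compound exposure, growth read-out; inhibition is taken relative to vehicle.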

[2] = NCI Yeast Anticancer Drug Screen. Data for the mec2-1 strain (AID 157); conditions: S. cerevisiae mec2-1 strain, at 50.0 µM, stronger effect = higher value
Procedure, shortened: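 Readout is yeast growth inhibition, normalised to vehicle-treated controls, in the mec2-1 strain exposed to compound.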

[3] = NCI Yeast Anticancer Drug Screen. Data for the sgs1 mgt1 strain (AID 161);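 note: 0% = growth of cultures given vehicle only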; conditions: S. cerevisiae sgs1 mgt1 strain, at 50.0 µM, stronger effect = higher value
Procedure, shortened: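 Compounds are added to genetically altered yeast, and growth is compared with cultures given vehicle alone to give percent inhibition.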

[4] = NCI Yeast Anticancer Drug Screen. Data for the cln2 rad14 strain (AID 165);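 note: 0% = growth equal to vehicle treated cultures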; conditions: S. cerevisiae cln2 rad14 strain, at 50.0 µM, stronger effect = higher value
Procedure, shortened: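 Relative to vehicle controls, growth inhibition of compound-treated cln2 rad14 yeast was recorded.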

[5] = NCI Yeast Anticancer Drug Screen. Data for the bub3 strain (AID 167); conditions: S. cerevisiae bub3 mutant strain, at 50.0 µM, stronger effect = higher value
Procedure, shortened: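 In this screen, a yeast mutant lacking normal mitotic checkpoint function is challenged with compound. Relative growth versus vehicle gives the inhibition value.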

[6] = NCI Yeast Anticancer Drug Screen. Data for the mlh1 rad18 strain (AID 175); conditions: S. cerevisiae mlh1 rad18 strain growth inhibition; at 50.0 µM; stronger effect = higher value
Procedure, shortened: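 Test agents were incubated with a yeast strain of defined genotype (DNA damage repair defect). Inhibition of growth was derived by comparison with vehicle-exposed cultures.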

| SMILES | growth inhibition [1] | growth inhibition [2] | growth inhibition [3] | growth inhibition [4] | growth inhibition [5] | growth inhibition [6] |
| --- | --- | --- | --- | --- | --- | --- |
| Cc1ccc(NS(=O)(=O)c2ccc(F)cc2)cc1Cl | 99.7% (active) | 99.3% (active) | 99.7% (active) | 99.3% (active) | 99.6% (active) | 99.8% (active) |
| COC1CCC(/C(C#N)=C/C2CCC(NC(C)=O)CC2)CC1 (configuration not stated) | 3.95% | 0.65% | 25.9% | 1% | 22.1% | 5.2% |
| CN1CCc2c1nc(-c1ccc([N+](=O)[O-])cc1)c1c2N(C)CC1 | 13.2% | 0.7% | 2.8% | 6.85% | 10.8% | 9.95% |
| O=C(O)c1ccc(Br)cc1 | 5.1% | -6.05% | 2.8% | -25.2% | 9.8% | 0% |
| O=S(=O)(Cc1cccs1)c1ncc(Br)cn1 | 9.25% | 10.1% | 7.9% | 7.5% | 11.8% | 7.8% |
| CCOC(=O)C(CO)NC(=O)C[NH-].CCOC(=O)C(CO)NC(=O)C[NH-].[Cl][Pt+2][Cl] (configuration not stated) | -12.5% | -8.55% | -17.4% | -34.4% | -3.5% | 12.2% |
| Brc1cc2c(cc1C=NC1CCCCC1)OCO2 | 25.6% | 22.8% | -4.05% | 6.8% | 18.8% | 43.7% |
| O=C(O)c1cccnc1-c1ccccc1 | -3.95% | 23.6% | -9.85% | -4.7% | -12.9% | -12.2% |
| C[N+]1=CN(c2ccc(Cl)cc2)Cc2cc(Cl)ccc21 | 31.1% | -12.1% | 25.6% | 13.4% | 40.1% | 34% |
| N#Cc1ccccc1Br | 21.4% | -19.8% | 21.1% | 11.8% | 11.8% | 29.8% |
| CN1CCC(c2ccccc2)(C(O)(c2ccccc2)c2ccccc2)CC1 | 3.15% | 1.25% | -6% | 12.1% | 0.65% | 12.7% |
| O=c1c2ccccc2nc(-c2ccccc2)n1NC(=S)Nc1cccc(Cl)c1 | 7.45% | -27.1% | 3.65% | -71.7% | 28.7% | 0.55% |
| O=[N+]([O-])c1cccc(/C=N\NS(=O)(=O)c2ccc(Cl)cc2)c1O | -11.7% | -13.3% | -11.8% | -2.3% | -38.4% | -5.9% |
| CN1NC2(CCCCC2)ON=C1c1ccccc1 | 5.35% | -5.5% | 11.1% | 7.9% | -6.35% | 10.7% |
| CCCC1(C(OC)OC)NC(=O)N(Cc2ccccc2)C1=O (configuration not stated) | 4.45% | -5.15% | 5.15% | -19.7% | -2.1% | 4.75% |
| CCC1=C(C(C)=O)[C@@H]2CCCCC(C(=O)OC)[C@@H]2C1=O (some centres not stated) | -38.7% | -20.3% | -20.8% | 19.7% | 8.65% | -3.7% |
| Nc1cccc(-c2nc3ncnc(N)c3[nH]2)c1 | 8.6% | -2.15% | -5.5% | -46.9% | -18.5% | -11.2% |
| Cc1nc2c(cc1C#N)C(Nc1ccc(Cl)cc1)Oc1ccc([N+](=O)[O-])cc1-2 (configuration not stated) | -4.6% | -12.3% | 0.5% | -32.2% | -36.5% | -7.5% |
| NCCCCCOCCCCCN | 3.4% | -0.25% | -7% | -8.1% | 3.8% | -1.65% |
| N#Cc1ccc[n+](Cc2c(Cl)cccc2Cl)c1 | 6.6% | 28.9% | 23.2% | 5.8% | 20.6% | 44.1% |
| C=CC1OCC2(CO1)COC(C=C)OC2 (configuration not stated) | 12.4% | -11.7% | 2.4% | -7.55% | -12.4% | 2.75% |

| SMILES | growth inhibition [1] | growth inhibition [2] | growth inhibition [3] | growth inhibition [4] | growth inhibition [5] | growth inhibition [6] |
| --- | --- | --- | --- | --- | --- | --- |
| COC12OCCN(C)C1=CC(=O)C1=NNC(C)C12 (configuration not stated) | -37% | -1.6% | -8% | -27% | -11.8% | -36.5% |
| O=C(OCC1OC(c2ccccc2)OC2C(COC(=O)c3ccccc3)OC(c3ccccc3)OC12)c1ccccc1 (configuration not stated) | 4.4% | 6.1% | -0.6% | 6.7% | 12.4% | 14.1% |
| C=C(C)CN(Cc1ccccc1)C1CCCCCCC1 | -7.55% | -11.3% | -14.8% | -5.75% | 1.35% | -17.6% |
| CCOC(CN=CC1CCC=CO1)OCC (configuration not stated) | 10.9% | -5.35% | 2.85% | -1.55% | -1.5% | 6.65% |
| Cc1ccc(S(=O)(=O)N/N=C/c2cc(I)cc(I)c2O)cc1 | 99.5% (active) | 99.3% (active) | 99.2% (active) | 99.4% (active) | 98.3% (active) | 99.1% (active) |
| Cc1ccc(S(=O)(=O)OC(c2ccc(Cl)cc2Cl)C2OC(=O)c3ccccc32)cc1 (configuration not stated) | 23.3% | -12.4% | 16.9% | 24.7% | 15% | 21.4% |
| O=C(Nc1ccc(Cl)c(Cl)c1)C1C(=O)N(c2ccc(Cl)c(Cl)c2)C(=O)/C1=N\O (configuration not stated) | 24.4% | -4.3% | 11.2% | 16.9% | -3.3% | 22.8% |
| COC(=O)c1ccc([N+](=O)[O-])cc1C(=O)OC | 4.85% | -16.7% | -42.1% | -12.3% | -52.8% | -3.2% |
| NCCSCCN | -7.65% | -2.45% | -4.65% | -0.3% | 13.2% | 8.15% |
| C/C(CC(=O)N1CCCCC1)=N\NC(N)=S | -6.95% | -9.45% | -18.9% | -10.5% | 2.2% | -18.2% |
| S=C1c2cc(Cl)ccc2NC(=NC2CCCC2)C2CSCN12 (configuration not stated) | 7.65% | 14.7% | 51.5% | -3.25% | 33.3% | 28.5% |
| O=[N+]([O-])c1ccc(-c2cccc3ccccc23)c([N+](=O)[O-])c1 | 15.7% | 34.9% | 17.1% | 15.9% | 33.5% | 21.1% |
| CC(O)CC(C)CO (configuration not stated) | 23.1% | -20.3% | -9.5% | -55.5% | 15.2% | 18% |
| CC1(CCN2CCCC2)NC(=O)NC1=O (configuration not stated) | 15.9% | -20.3% | -5.25% | 1.05% | 3.4% | 10.9% |
| Nc1nc(SCCc2ccccc2)c2[nH]cnc2n1 | -2.35% | -4.35% | -42.6% | -16.6% | -20.4% | 7% |
| CCCCCCCCCCCCCC1CCC(CC)N1 (configuration not stated) | 92% (active) | 93.7% (active) | 92.2% (active) | 91.6% (active) | 91.8% (active) | 91.8% (active) |
| N#CCCc1nc(N)nc(N)n1 | -19.7% | -3.7% | -26.9% | -60.3% | -17.7% | 5.85% |
| N#CCCN(CCc1ccccn1)CN1C(=O)c2ccccc2C1=O | 10% | -4.85% | -3.75% | -7.45% | 3.25% | -13.2% |
| C/C(=N\NC(=O)c1cc(C)nc2ccc(Br)cc12)c1ccccc1O | 71.1% (active) | 63% | 79.8% (active) | 48.3% | 7.3% | 72.5% (active) |
| CC12CCC(/C(=N/O)C1=O)C2(C)C (configuration not stated) | 2.15% | -2.15% | 1.1% | -74.5% | -1.8% | 4.25% |
| Clc1ccc2c(c1)CCc1cccnc1C2=C1CCNCC1 | 8.55% | -4.5% | -20.6% | 16.1% | 0.4% | -15.1% |
